H9c2 protect – protects H9c2 cardiomyocytes from peroxide injury | protection from H2O2 cell death, % at 20 µM | AID 588492 | H2O2 injury protection, ATPLite, 2 h | 360,000 tested, 0.63% active;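 active = compounds giving at least 50% protection of heart cells from peroxide-induced death in the single-dose screen, raw or plate-pattern-corrected value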;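 note: 0% = DMSO wells with peroxide and 100% = DMSO wells without peroxide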
NTR1 ag – activates human neurotensin receptor 1. P30989. AID 493036. NTR1-U2OS beta-arrestin-GFP spot imaging, agonist mode. activation, % at 20 µM. 330,000 tested, 0.17% active;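 active = activation at or above 40% of the spot to cytoplasm intensity ratio, with at least 20 cells analyzed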;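 note: 0% = DMSO without peptide and 100% = 100 nM NTR1 peptide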
Target sequence (P30989 whole entry, looked up): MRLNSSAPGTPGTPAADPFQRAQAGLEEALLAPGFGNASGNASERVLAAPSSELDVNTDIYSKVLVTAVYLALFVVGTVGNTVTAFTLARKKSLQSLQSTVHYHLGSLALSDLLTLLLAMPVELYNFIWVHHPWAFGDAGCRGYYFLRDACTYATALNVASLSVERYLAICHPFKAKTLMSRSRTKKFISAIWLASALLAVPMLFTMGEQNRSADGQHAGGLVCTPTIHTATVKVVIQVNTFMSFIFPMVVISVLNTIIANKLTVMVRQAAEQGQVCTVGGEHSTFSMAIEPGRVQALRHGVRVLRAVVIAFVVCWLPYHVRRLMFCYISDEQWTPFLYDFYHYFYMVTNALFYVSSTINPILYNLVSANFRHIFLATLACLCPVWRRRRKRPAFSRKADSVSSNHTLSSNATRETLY
AHR activator – activators of human aryl hydrocarbon receptor; AHR-responsive luciferase reporter cells, luminescence; activation, % at 5 µM; 320,000 tested, 2.5% active; in the data active = activation above about 47%;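 note: 0% = vehicle wells and 100% = reference agonist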
Mot1-301 SUMO – SUMOylation pathway inhibition by Mot1-301 growth rescue. AID 2716. growth rescue, % at 18.8 µM. S. cerevisiae Mot1-301 growth rescue, ATP luminescence, 38.5C; percent above DMSO median, 100 means doubled. 320,000 tested, 1% active;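 active = every valid replicate shows activation above 250% relative to neutral control wells; inactive = the rest, any valid replicate at or below 250%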;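 note: OY570 slx delta 5 strain wells were the positive control but not used for scaling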
NR3A LBD binder – NR3A (human) ligand-binding domain modulation | NR3A LBD differential scanning fluorimetry, Tm shift; 0% = protein alone, 100% = glycine-bound protein | Tm shift relative to glycine control, % at 25 µM | 340,000 tested, 2.5% active;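 active = melting temperature shift of at least 10% of the positive control shift, at one fixed dose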
AI-2 QS mod – modulates the Vibrio harveyi AI-2 quorum sensing system | activity change, % at 7.5 µM | Vibrio harveyi JMH597 AI-2 luminescence/OD600 ratio, 9 h; active compounds read low; strain lacks LuxN and CqsS sensors; 0 = neutral-control median | 300,000 tested, 0.4% active | AID 2094; in the data active = activity change below about -75%, passing the limit was not always enough;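 note: luminescence divided by OD600 gain over 9 h not by final OD600 alone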
Yeast Mot1 SUMO – inhibits SUMO pathway, affecting Mot1-301 yeast growth; shares compounds with Mot1-301 SUMO; S. cerevisiae Mot1-301 galactose growth, ATP luminescence, 24 h; -100 = growth of slx-deleted rescue strain; growth activity, percent, % at 42 µM; 2,300 tested, under 10 active;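 active = Signal drops as the depositor expects, and the fitted half-maximal dose is no more than ten times the top valid tested dose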;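 note: more negative values mean stronger growth rescue toward the control strain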
Numbers without * were called inactive; ? = inconclusive; nt = no result given; + = active, no number; ! = repeats disagree; [ ] = another dose, or the depositor's remark. Compounds with a hit are over-represented: about 6.2% of the library has one in this group of screens.

SMILES	H9c2 protect	NTR1 ag	AHR activator	Mot1-301 SUMO	NR3A LBD binder	AI-2 QS mod	Yeast Mot1 SUMO
CCc1nc2ccc(C(=O)NCC3CCCCC3)cn2c1N(C)Cc1nccs1	2	nt	nt	nt	nt	nt	nt
CNS(=O)(=O)c1ccc(NC(=O)Nc2cccc(F)c2)cc1	0	0	20	-17	-4	-45	nt
Cc1ccc(C(C(=O)NC2CCCCC2)N(CCC(C)C)C(=O)CNC(=O)c2ccco2)o1 (stereo not given)	6	2	1	+	1	3	-1
CC(=O)c1cccc(NC(=O)CNC(=O)c2sc3ccccc3c2Cl)c1	-15	0	28	664*	5	13	1
O=C(c1ccc(-c2ccccc2)cc1)C1CCCN(Cc2ccncc2)C1 (stereo not given)	-24	3	0	365*	-2	5	0
O=c1oc2ccccc2c(O)c1/C=C1\C=Nc2ccccc21	-1	0	30	-4	-2	?	nt
CCOCCn1c(-c2ccc(OC)cc2)nc2ccccc21	-6	-2	9	477*	-1	26	0
CCCCn1c2nc3ccccc3nc2c2c(=O)n(CCC)cnc21	13	0	0	731*	0	6	0
COc1ccc(NC(=O)COc2ccc(/C=N/NC(=O)c3cccnc3)cc2OC)cc1	39	0	20	0	1	10	nt
Cc1ccc(NC(=O)NNC(=O)Cn2nc(-c3ccccc3)c(-c3ccccc3)c(C#N)c2=O)cc1	-15	7	4	364*	1	38	0
O=C(CNC(=O)c1ccccc1Cl)N/N=C/c1ccc2c(c1)OCO2	0	1	10	0	-3	6	nt
COc1ccc(C(=O)CSc2nnc(-c3ccc(C)cc3)o2)cc1	-3	1	0	393	-2	39	nt
O=C1CCCN1CCC(=O)N1CCCC(N2CCN(c3ccccc3F)CC2)C1 (stereo not given)	0	1	0	481*	2	17	0
Cc1csc(=O)n1CCC(=O)OCC(=O)c1ccc(Br)cc1	-4	0	-1	17	1	-5	nt
NC1=NC(=Nc2ccc(S(N)(=O)=O)cc2)c2ccccc21	-1	0	-1	419*	-1	7	0[21 µM]
CCN(CC)c1ccc(/C=N/NC(=O)OC(C)(C)C)cc1	-3	0	36	568*	1	37	0
COc1ccc(C=O)cc1OS(=O)(=O)c1ccc(NC(C)=O)cc1	13	1	0	5	-1	18	nt
Cc1occc1C(=O)N1CCN(S(=O)(=O)c2ccc(F)cc2)CC1	-4	-2	3	1	0	nt	nt
COc1ccc(S(=O)(=O)N2CCN(C(=O)c3cc(-c4ccc(C)cc4)n[nH]3)CC2)cc1	-16	5	2	-6	-17	11	nt
CN(c1ccccc1C(=O)Nc1ccc(CC#N)cc1)S(=O)(=O)c1ccccc1	2	0	1	5	0	4	nt
OCCN1CCN(c2ncnc3c2ncn3[C@H]2CN(Cc3cccc(C(F)(F)F)c3)C[C@@H](CO)O2)CC1	11	nt	nt	nt	nt	nt	nt
COc1ccc(N(CC(=O)NCc2ccc(C)cc2)S(=O)(=O)c2c(C)nn(C)c2C)cc1	4	0	1	585*	-2	7	0
O=C(Nc1ccccn1)c1cccc(S(=O)(=O)N2CCCC2)c1	5	1	6	2	1	33	nt
O=C(c1cc(F)ccc1F)C1CCCN(C(=O)c2ccc3nccnc3c2)C1 (stereo not given)	5	-1	2	670*	-1	-6	-1
COc1cccc(Cn2cnc3c(NS(=O)(=O)c4cccc(Cl)c4Cl)c(C)c(C)cc32)c1	-7	0	4	411*	-6	40	-1
SMILES	H9c2 protect	NTR1 ag	AHR activator	Mot1-301 SUMO	NR3A LBD binder	AI-2 QS mod	Yeast Mot1 SUMO
Cc1ccc2nc(NC(=O)C3CCN(S(=O)(=O)c4cccnc4)CC3)sc2c1	16	-1	13	775*	-13	-53	0
COc1ccc(C(=O)NC2CCCCCC2)cc1OC1CCN(C(C)=O)CC1	2	-1	2	-21	-1	9	nt
CC(C)(C)c1ccc(-c2nc(C=O)c3ccccn23)cc1	0	2	17	412*	1	12	-1
CCC(CC)NC(=O)c1oc2ccccc2c1COc1ccccc1	-3	2	2	518*	4	0	0
O=C(O)COc1ccc(Br)cc1/C=N\Nc1ccccn1	-2	0	1	425*	0	20	1
COCCN(C(=O)C1CC1)c1nnc(-c2ccc(C)cc2)s1	0	0	-16	731*	-2	11	0
Cc1nc(CC(=O)N/N=C/c2ccc(OCC(=O)O)cc2)cs1	-3	1	4	571*	0	2	0
CC(C)C(C)NC(=O)CN1C(=O)NC(c2ccccc2)(c2ccccc2)C1=O (stereo not given)	1	0	2	9	1	-4	nt
Oc1cccc2ccc(/C=C/c3ccccc3Br)nc12	22	21	28	528*	14*	37	0
Cc1oncc1C(=O)N1CCCC(CO)(Cc2ccc(F)cc2F)C1 (stereo not given)	4	0	0	-6	-1	12	nt
O=C1N=C(N2CCOCC2)S/C1=C\c1cccnc1	5	-1	5	753*	2	10	1
Cc1ccc(S(=O)(=O)N2CCN(C(=O)CSc3nc(N)cc(=O)[nH]3)CC2)c(C)c1	16	1	-1	482*	2	-3	0
O=C(O)CC(NC(=O)c1ccc2c(c1)OCO2)c1cccc([N+](=O)[O-])c1 (stereo not given)	0	0	-1	+	0	27	0
O=C(Nc1cccc(-c2nc3ccccc3s2)c1)C1=COCCO1	2	3	9	-7	-19	17	nt
CC(C)=CCc1c([C@@H]2CCc3ccc(O)cc3O2)cc2c(c1O)OC(C)(C)C=C2	-6	3	3	-21	-4	-3	nt
CS(=O)(=O)N1CCC(Oc2ccccc2C(=O)N2CCNC(=O)C2)CC1	3	1	-1	401*	2	50	0
CCN(CC1COc2ccccc2O1)C(=S)NCCCN(C)C (stereo not given)	7	-1	0	+	-4	5	0
COc1cccc(NC(=S)NC(=O)c2cncc(Br)c2)c1	0	-1	24	983*	0	-3	-1
COc1ccc(C(=O)N(C)[C@H]2C[C@H]3c4[nH]c5ccccc5c4CCN3C(=O)[C@H]2CO)cc1	-2	nt	nt	nt	nt	nt	nt
